Reference: the supplement of paper PMC8728848
Only a selection was taken, and the strongest signals are over-represented in it overall.

Experiments:
Test in all cases: glycan array binding signal (z-score within array); higher = stronger binding
Details in all cases: glycan notation: IUPAC condensed, linker removed; mutation: E41A
[1] = biological target: Fuc(a1-2)Gal(b1-3)GalNAc(a1-3)[Fuc(a1-2)]Gal(b1-4)GlcNAc
Outline: (§1)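 Glycan array data came from 3228 arrays in the Consortium for Functional Glycomics database, and only arrays with an available protein sequence were kept. Glycan names were put into IUPAC-condensed notation, and columns mapping to the same glycan were averaged. The binding signal is a within-array Z-score, averaged across arrays of one protein sequence run at different concentrations or buffers and across linkers. A negative Z-score can be read as non-binding.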

[2] = biological target: Fuc(a1-2)Gal(b1-4)GlcNAc(b1-2)Man
Outline: as §1

[3] = biological target: Fuc(a1-2)Gal(b1-4)GlcNAc(b1-3)GalNAc
Outline: as §1

[4] = biological target: Fuc(a1-2)[Gal(a1-3)]Gal(b1-4)[Fuc(a1-3)]Glc
Outline: as §1

[5] = biological target: Fuc(a1-2)[GalNAc(a1-3)]Gal(b1-3)GlcNAc
Outline: as §1

[6] = biological target: Fuc(a1-2)[GalNAc(a1-3)]Gal(b1-4)GlcNAc(b1-2)Man(a1-3)[Fuc(a1-2)[GalNAc(a1-3)]Gal(b1-4)GlcNAc(b1-2)Man(a1-6)]Man(b1-4)GlcNAc(b1-4)[Fuc(a1-6)]GlcNAc
Outline: as §1

[7] = biological target: Fuc(a1-2)[GalNAc(a1-3)]Gal(b1-4)GlcNAc(b1-3)Gal(b1-4)GlcNAc(b1-3)Gal(b1-4)GlcNAc
Outline: as §1

[8] = biological target: Fuc(a1-2)[GalNAc(a1-4)]Gal(b1-4)GlcNAc
Outline: as §1

[9] = biological target: Fuc(a1-3)[Gal(b1-4)]GlcNAc
Outline: as §1

[10] = biological target: Fuc(a1-3)[Gal3S(b1-4)]Glc
Outline: as §1

Gal(a1-2)Gal = biological target: Gal(a1-2)Gal
Outline: as §1

Gal(a1-3)Gal(b1-3)GlcNAc = biological target: Gal(a1-3)Gal(b1-3)GlcNAc
Outline: as §1

[11] = biological target: Gal(a1-3)Gal(b1-3)[Fuc(a1-4)]GlcNAc(b1-2)Man(a1-3)[Gal(a1-3)Gal(b1-3)[Fuc(a1-4)]GlcNAc(b1-2)Man(a1-6)]Man(b1-4)GlcNAc(b1-4)GlcNAc
Outline: as §1

[12] = biological target: Gal(a1-3)Gal(b1-4)[Fuc(a1-3)]GlcNAc
Outline: as §1

[13] = biological target: Gal(a1-4)Gal(b1-4)GlcNAc(b1-2)Man(a1-3)[Gal(a1-4)Gal(b1-4)GlcNAc(b1-2)Man(a1-6)]Man(b1-4)GlcNAc(b1-4)GlcNAc
Outline: as §1

[14] = biological target: Gal(b1-3)GalNAc(b1-3)Gal(a1-4)Gal(b1-4)Glc
Outline: as §1

[15] = biological target: Gal(b1-3)GalNAc(b1-4)Gal(b1-4)Glc
Outline: as §1

[16] = biological target: Gal(b1-3)GlcNAc(b1-2)Man(a1-3)[Gal(b1-3)GlcNAc(b1-2)Man(a1-6)]Man(b1-4)GlcNAc(b1-4)GlcNAc
Outline: as §1

[17] = biological target: Gal(b1-3)GlcNAc(b1-6)Gal(b1-4)GlcNAc
Outline: as §1

[18] = biological target: Gal(b1-4)GlcNAc(b1-2)Man(a1-3)[Gal(b1-4)GlcNAc(b1-2)Man(a1-6)]Man(b1-4)GlcNAc(b1-4)GlcNAc
Outline: as §1

[19] = biological target: Gal(b1-4)GlcNAc(b1-2)Man(a1-3)[GlcNAc(b1-4)][Gal(b1-4)GlcNAc(b1-2)Man(a1-6)]Man(b1-4)GlcNAc(b1-4)GlcNAc
Outline: as §1

[20] = biological target: Gal(b1-4)GlcNAc(b1-3)Gal(b1-4)GlcNAc(b1-2)[Gal(b1-4)GlcNAc(b1-3)Gal(b1-4)GlcNAc(b1-6)]Man(a1-6)[Gal(b1-4)GlcNAc(b1-3)Gal(b1-4)GlcNAc(b1-2)Man(a1-3)]Man(b1-4)GlcNAc(b1-4)GlcNAc
Outline: as §1

GalNAc(a1-3)Gal = biological target: GalNAc(a1-3)Gal
Outline: as §1

GalNAc(a1-3)GalNAc = biological target: GalNAc(a1-3)GalNAc
Outline: as §1

[21] = biological target: GlcNAc(a1-4)Gal(b1-4)GlcNAc
Outline: as §1

[22] = biological target: GlcNAc(b1-2)[GlcNAc(b1-4)]Man(a1-3)[GlcNAc(b1-4)][GlcNAc(b1-2)Man(a1-6)]Man(b1-4)GlcNAc(b1-4)GlcNAc
Outline: as §1

[23] = biological target: GlcNAc(b1-3)Gal(b1-4)GlcNAc(b1-2)[GlcNAc(b1-3)Gal(b1-4)GlcNAc(b1-6)]Man(a1-6)[GlcNAc(b1-3)Gal(b1-4)GlcNAc(b1-2)Man(a1-3)]Man(b1-4)GlcNAc(b1-4)GlcNAc
Outline: as §1

[24] = biological target: GlcNAc(b1-3)Gal(b1-4)GlcNAc(b1-3)Gal(b1-4)GlcNAc(b1-3)Gal(b1-4)GlcNAc(b1-3)Gal(b1-4)GlcNAc(b1-2)Man(a1-3)[GlcNAc(b1-3)Gal(b1-4)GlcNAc(b1-3)Gal(b1-4)GlcNAc(b1-3)Gal(b1-4)GlcNAc(b1-3)Gal(b1-4)GlcNAc(b1-2)Man(a1-6)]Man(b1-4)GlcNAc(b1-4)GlcNAc
Outline: as §1

[25] = biological target: GlcNAc(b1-3)Gal(b1-4)GlcNAc(b1-3)Gal(b1-4)GlcNAc(b1-3)GalNAc
Outline: as §1

Kdn(a2-3)Gal(b1-4)Glc = biological target: Kdn(a2-3)Gal(b1-4)Glc
Outline: as §1

[26] = biological target: Man(a1-2)Man(a1-2)Man(a1-3)Man
Outline: as §1

[27] = biological target: Man(a1-2)Man(a1-2)Man(a1-6)[Man(a1-3)]Man
Outline: as §1

Man(a1-2)Man(a1-3)Man = biological target: Man(a1-2)Man(a1-3)Man
Outline: as §1

[28] = biological target: Man(a1-2)Man(a1-3)[Man(a1-2)Man(a1-6)]Man
Outline: as §1

[29] = biological target: Man(a1-2)Man(a1-3)[Man(a1-2)Man(a1-6)]Man(a1-6)[Man(a1-2)Man(a1-2)Man(a1-3)]Man
Outline: as §1

[30] = biological target: Man(a1-2)Man(a1-3)[Man(a1-6)]Man(a1-6)[Man(a1-2)Man(a1-3)]Man(b1-4)GlcNAc(b1-4)GlcNAc
Outline: as §1

[31] = biological target: Man(a1-2)Man(a1-6)[Man(a1-3)]Man(a1-6)[Man(a1-2)Man(a1-2)Man(a1-3)]Man
Outline: as §1

[32] = biological target: Man(a1-2)Man(a1-6)[Man(a1-3)]Man(a1-6)[Man(a1-2)Man(a1-2)Man(a1-3)]Man(b1-4)GlcNAc(b1-4)GlcNAc
Outline: as §1

[33] = biological target: Man(a1-3)[Man(a1-6)]Man(a1-6)[Man(a1-2)Man(a1-3)]Man(b1-4)GlcNAc(b1-4)GlcNAc
Outline: as §1

[34] = biological target: Neu5Ac(a2-3)Gal(b1-3)GlcNAc(b1-2)Man(a1-3)[GlcNAc(b1-4)][Neu5Ac(a2-3)Gal(b1-3)GlcNAc(b1-2)Man(a1-6)]Man(b1-4)GlcNAc(b1-4)GlcNAc
Outline: as §1

[35] = biological target: Neu5Ac(a2-3)Gal(b1-4)GlcNAc(b1-2)Man
Outline: as §1

[36] = biological target: Neu5Ac(a2-3)Gal(b1-4)GlcNAc(b1-2)Man(a1-3)[GlcNAc(b1-4)][Neu5Ac(a2-3)Gal(b1-4)GlcNAc(b1-2)Man(a1-6)]Man(b1-4)GlcNAc(b1-4)GlcNAc
Outline: as §1

[37] = biological target: Neu5Ac(a2-3)Gal(b1-4)GlcNAc(b1-2)[Neu5Ac(a2-3)Gal(b1-4)GlcNAc(b1-4)]Man(a1-3)[GlcNAc(b1-4)][Neu5Ac(a2-3)Gal(b1-4)GlcNAc(b1-2)[Neu5Ac(a2-3)Gal(b1-4)GlcNAc(b1-6)]Man(a1-6)]Man(b1-4)GlcNAc(b1-4)GlcNAc
Outline: as §1

[38] = biological target: Neu5Ac(a2-3)Gal(b1-4)GlcNAc(b1-3)Gal(b1-4)GlcNAc(b1-3)[Neu5Ac(a2-3)Gal(b1-4)GlcNAc(b1-3)Gal(b1-4)GlcNAc(b1-6)]GalNAc
Outline: as §1

[39] = biological target: Neu5Ac(a2-3)Gal6S(b1-4)[Fuc(a1-3)]GlcNAc
Outline: as §1

[40] = biological target: Neu5Ac(a2-6)Gal(b1-4)GlcNAc(b1-2)Man(a1-3)[GlcNAc(b1-4)][Neu5Ac(a2-6)Gal(b1-4)GlcNAc(b1-2)Man(a1-6)]Man(b1-4)GlcNAc(b1-4)GlcNAc
Outline: as §1

[41] = biological target: Neu5Ac(a2-6)Gal(b1-4)GlcNAc(b1-2)Man(a1-3)[Neu5Ac(a2-3)Gal(b1-4)GlcNAc(b1-2)Man(a1-6)]Man(b1-4)GlcNAc(b1-4)GlcNAc
Outline: as §1

[42] = biological target: Neu5Ac(a2-6)Gal(b1-4)GlcNAc(b1-3)Gal(b1-4)GlcNAc(b1-3)Gal(b1-4)GlcNAc(b1-2)Man(a1-3)[Neu5Ac(a2-6)Gal(b1-4)GlcNAc(b1-3)Gal(b1-4)GlcNAc(b1-3)Gal(b1-4)GlcNAc(b1-2)Man(a1-6)]GalNAc
Outline: as §1

[43] = biological target: Neu5Ac(a2-6)Gal(b1-4)GlcNAc(b1-3)Gal(b1-4)GlcNAc(b1-6)[Gal(b1-3)]GalNAc
Outline: as §1

[44] = biological target: Neu5Ac(a2-8)Neu5Ac(a2-8)Neu5Ac(a2-3)Gal(b1-4)Glc
Outline: as §1

Neu5Gc(a2-6)GalNAc = biological target: Neu5Gc(a2-6)GalNAc
Outline: as §1

B1: CVN-E41G (protein)
chain: MHHHHHHENLYFQSGNFSQACYNSAIQGSVLTSTCIRTNGGYNTSSIDLNSVIANVDGSLKWQGSNFIETCRNTQLAGSSELAAECKTRAQQFVSTKINLDDHIAAIDGTLKYE
glycan array binding signal (z-score) [1]: -0.16
glycan array binding signal (z-score) [2]: -0.09
glycan array binding signal (z-score) [3]: -0.19
glycan array binding signal (z-score) [4]: -0.145
glycan array binding signal (z-score) [5]: -0.168
glycan array binding signal (z-score) [6]: 1.61
glycan array binding signal (z-score) [7]: -0.123
glycan array binding signal (z-score) [8]: -0.221
glycan array binding signal (z-score) [9]: -0.194
glycan array binding signal (z-score) [10]: -0.171
glycan array binding signal (z-score) (Gal(a1-2)Gal): -0.221
glycan array binding signal (z-score) (Gal(a1-3)Gal(b1-3)GlcNAc): -0.192
glycan array binding signal (z-score) [11]: 1.41
glycan array binding signal (z-score) [12]: -0.243
glycan array binding signal (z-score) [13]: 0.1
glycan array binding signal (z-score) [14]: -0.198
glycan array binding signal (z-score) [15]: -0.211
glycan array binding signal (z-score) [16]: 0.128
glycan array binding signal (z-score) [17]: -0.121
glycan array binding signal (z-score) [18]: -0.227
glycan array binding signal (z-score) [19]: -0.238
glycan array binding signal (z-score) [20]: 0.189
glycan array binding signal (z-score) (GalNAc(a1-3)Gal): -0.219
glycan array binding signal (z-score) (GalNAc(a1-3)GalNAc): -0.252
glycan array binding signal (z-score) [21]: -0.214
glycan array binding signal (z-score) [22]: -0.211
glycan array binding signal (z-score) [23]: -0.064
glycan array binding signal (z-score) [24]: -0.204
glycan array binding signal (z-score) [25]: -0.168
glycan array binding signal (z-score) (Kdn(a2-3)Gal(b1-4)Glc): -0.177
glycan array binding signal (z-score) [26]: 8.7
glycan array binding signal (z-score) [27]: 8.39
glycan array binding signal (z-score) (Man(a1-2)Man(a1-3)Man): 7.22
glycan array binding signal (z-score) [28]: 8.35
glycan array binding signal (z-score) [29]: 10.5
glycan array binding signal (z-score) [30]: 5.81
glycan array binding signal (z-score) [31]: 9.42
glycan array binding signal (z-score) [32]: 6.36
glycan array binding signal (z-score) [33]: 3.98
glycan array binding signal (z-score) [34]: 0.053
glycan array binding signal (z-score) [35]: 0.044
glycan array binding signal (z-score) [36]: -0.212
glycan array binding signal (z-score) [37]: -0.177
glycan array binding signal (z-score) [38]: -0.218
glycan array binding signal (z-score) [39]: -0.235
glycan array binding signal (z-score) [40]: -0.208
glycan array binding signal (z-score) [41]: -0.216
glycan array binding signal (z-score) [42]: -0.108
glycan array binding signal (z-score) [43]: -0.172
glycan array binding signal (z-score) [44]: -0.226
glycan array binding signal (z-score) (Neu5Gc(a2-6)GalNAc): -0.18
